G9a inh: blocks human histone lysine methyltransferase G9a; Q96KQ7; G9a H3K9 monomethylation, AlphaScreen, 2 h; Potency, µM (titrated, usually from 102 µM), for the others: at the top dose activity, negative = inhibition, most hits filed as inhibitors; actives 8.8% (n = 350,000); also: % is scaled to controls: 0 for no effect and ±100 for the full control effect; nearly all actives have a fitted effect of over 75% in size
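AlphaScreen detection with an anti-monomethyl H3K9 antibody quantified product after a 2 h room-temperature reaction containing 500 nM biotinylated H3K9 peptide, 20 µM SAM and 20 nM enzyme, which had been preincubated 15 min with compound.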
Sfp inh: Sfp phosphopantetheinyl transferase inhibition; Biochemical Sfp PPTase activity, qHTS; Potency, µM, inactives show largest response in the series, negative = inhibition, actives largely listed as inhibitors; actives 3.5% (n = 310,000); AID 1490;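 also: the enzyme is Sfp with the accession as filed and its product quenches rhodamine fluorescence; 0% = enzyme reaction without inhibitor and -100% = no enzyme wells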
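Sfp 15 nM + cpd, 15 min RT; start w/ rhodamine-CoA 5 uM, BHQ-2-YbbR 12.5 uM (final); 50 mM Hepes pH 7.6, 10 mM MgCl2, 0.01% NP-40, 0.01% BSA; read 525/598 nm at 0 and 30 min.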
Glioma ERSR ind: inducers of ER stress response in human glioma cells | U87-MG GRP78 promoter luciferase reporter, 16 h | Potency, µM, for the others: at the top dose activation, most hits filed as activators | AID 602332 | actives 0.02% (n = 420,000); also: series mostly up to about 76 µM; % of control where 0% means no effect; nearly all actives have a fitted effect of over 35% in size
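Stably transfected U87-MG glioma cells carrying a GRP78-based luciferase sensor; 16 h compound incubation. Luminescence end-point read 10 min after Bright-Glo addition at room temperature.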
VDR inh: blocks the human vitamin D receptor; actives 0.93% (n = 400,000); VDR-SRC2-3 peptide fluorescence polarization, 2 h; AID 504847; Potency, µM, without a hit: max response, negative = inhibition, actives largely listed as inhibitors; also: % is scaled to controls: 0 for no effect and ±100 for the full control effect
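The screen uses fluorescence polarization to detect compounds that interfere with recruitment of the SRC2-3 coactivator peptide to VDR; plates are read after 2 h at room temperature.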
12-LOX inh: inhibitors of human 12S-lipoxygenase ALOX12 | actives 1.1% (n = 580,000) | P18054 | Potency, µM (highest dose often 108 µM), for inactives: at the top dose activity change, negative = inhibition, hits mostly inhibitors | purified 12hLO, xylenol orange hydroperoxide absorbance | AID 1671190; also: % is scaled to controls: 0 for no effect and ±100 for the full control effect
Target sequence (P18054 whole entry, looked up): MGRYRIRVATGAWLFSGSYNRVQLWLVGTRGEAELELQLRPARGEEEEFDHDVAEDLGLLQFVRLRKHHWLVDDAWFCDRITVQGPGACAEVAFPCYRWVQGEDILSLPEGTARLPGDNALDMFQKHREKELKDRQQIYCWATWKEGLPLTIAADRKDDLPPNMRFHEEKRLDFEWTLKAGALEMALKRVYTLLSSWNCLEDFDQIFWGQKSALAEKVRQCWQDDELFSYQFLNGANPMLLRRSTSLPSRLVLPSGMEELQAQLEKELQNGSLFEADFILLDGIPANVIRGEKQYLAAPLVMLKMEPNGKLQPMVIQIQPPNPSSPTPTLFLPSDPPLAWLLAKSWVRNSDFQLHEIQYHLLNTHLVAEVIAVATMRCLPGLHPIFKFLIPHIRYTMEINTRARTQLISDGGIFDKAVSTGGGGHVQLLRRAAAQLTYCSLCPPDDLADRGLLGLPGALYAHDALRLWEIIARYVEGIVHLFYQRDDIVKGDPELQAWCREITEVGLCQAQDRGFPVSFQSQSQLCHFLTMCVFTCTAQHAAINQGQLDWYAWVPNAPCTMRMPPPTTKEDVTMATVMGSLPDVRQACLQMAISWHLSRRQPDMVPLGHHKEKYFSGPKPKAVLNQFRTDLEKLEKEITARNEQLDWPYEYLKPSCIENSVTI
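Hydroperoxide product was detected by ferrous iron/xylenol orange as the 573 to 405 nm absorbance ratio. Arachidonic acid at 40 uM (final) was turned over for 30 min at room temperature by 150 nM human 12hLO, pH 7.0 Hepes buffer, after 15 min compound preincubation.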
Numbers without * were called inactive; i = inactive; u = inconclusive; x = not tested or not shown; [ ] = another dose, or the depositor's remark. This excerpt belongs to a sample that is enriched for hits. Calls follow the shape of the dose curve; as a rule, active = well fitted curve in the direction sought with a large enough effect; inconclusive = small, poorly fitted or top-dose-only effect, or another doubt; inactive = no such curve, though single readings can be large; an effect the other way counts as inactive or inconclusive. Potency is read from the fitted curve at half-maximal effect.

SMILES | G9a inh | Sfp inh | Glioma ERSR ind | VDR inh | 12-LOX inh
COc1ccc2o/c(=N\O)c(C(=O)Nc3ccccc3OC)cc2c1 | 1.6µM* | 50µM* | -2% | -11% | u
O=C(Nc1ccc(Cl)c(Cl)c1)N(CCCN1CCOCC1)Cc1cccs1 | -8% | 6% | -6% | -17% | -18%
Cc1cccc(N2CCN(C(=O)CN3C(=O)NC(C)(C4CC4)C3=O)CC2)c1C (stereo not drawn) | 56µM* | x | 2% | -5% | -18%
O=C(c1ccc(C(F)(F)F)cc1)N1CCCC2(C1)C(=NC1CCCC1)NC(=O)N2c1cc(F)cc(F)c1 (stereo not drawn) | x | x | x | x | 3%[6.33 µM]
COc1ccc(Cl)cc1-n1nnc(C(=O)Nc2ccc3c(c2)C(=O)OC3)c1C | x | x | x | x | -2%
CCC(=O)Nc1ccc(NC(=O)c2ccc3c(c2)OCO3)cc1 | u | 15% | -7% | 4% | 9%
CC(=O)c1ccc(NC(=O)Cn2cc3c(n2)CCCC3)cc1 | 4%[59 µM] | x | -2% | -1% | -16%
Cc1ccc(N(C(=O)Cn2nnc3ccccc32)C(C(=O)NCc2ccco2)c2ccc(C)o2)cc1 (stereo not drawn) | u | -26% | -4% | 2% | i
CCCCn1c(C)c(C)c(S(=O)(=O)c2ccc(OC)cc2)c1NC(=O)c1ccco1 | x | x | x | x | 1%
COc1ccc(-c2ncc3ccccn23)cc1 | -41% | 79µM* | 1% | 8% | 8%
CC1(C)CC(=O)C(C(C2=C(O)CC(C)(C)CC2=O)c2cccc(O)c2)C(=O)C1 (stereo not drawn) | u | 22µM* | -2% | -20% | 0%
COCC(C)N=C1NN=C(c2cccs2)C(CC(=O)O)S1 (stereo not drawn) | 50µM* | 35µM* | -5% | -22% | u
CC(=NNC(=S)N1CCCC1)c1ccccn1 | x | x | -4% | x | 18µM*
CC1CN(Cc2ccccn2)CCC1=O (stereo not drawn) | 7.9µM* | 14% | -1% | 2% | -10%
O=C(NCCCN1CCc2ccccc2C1)Nc1ccc(Cl)cc1 | 71µM* | 7% | -1% | -10% | u
CCCN1CCCc2ccccc21 | 22µM* | 3% | -2% | 17% | -13%
CC(CN1CCCCC1)NC(=O)c1cc(-c2ccccn2)nc2ccc(Cl)cc12 (stereo not drawn) | 10%[59 µM] | 17% | -2% | -3% | 3%
O=C(CCS(=O)(=O)c1ccccc1)N(CCCN1CCOCC1)c1nc2c(F)cccc2s1 | 14µM* | x | -12% | u | u
O=C(COC(=O)/C=C/c1ccco1)Nc1ncc(C(F)(F)F)cc1Cl | 22µM* | 40µM* | -1% | -6% | u
CC1=C(C(=O)Nc2cccc(C(=O)N3CCN(c4ccccc4)CC3)c2)SCCO1 | x | x | x | x | -2%
O=C(N/N=C/c1ccc([N+](=O)[O-])o1)c1cc2c(ccc3ccccc32)o1 | x | u | -2% | -11% | -26%
COc1cc(OC)cc(C(=O)NC(=S)Nc2nnn(C)n2)c1 | 10µM* | 35µM* | -3% | -12% | 0%
COc1ccc(S(=O)(=O)N(CCC(N)=O)Cc2ccco2)cc1OC | x | 6% | 17% | -7% | 14%
C=CCc1cc(Cl)ccc1OCCCn1ccnc1 | 10µM* | -17% | -3% | -17% | u
CCOc1ccc(-n2c(C)cc(C(=O)CCl)c2C)cc1 | 45µM* | -1% | -14% | 50µM* | u
SMILES | G9a inh | Sfp inh | Glioma ERSR ind | VDR inh | 12-LOX inh
O=C(O)c1ccc(N2CCOCC2)nc1 | x | x | x | x | -1%
CCN1CCN(c2ccc([N+](=O)[O-])c(Sc3nc4ccccc4[nH]3)c2)CC1 | 32µM* | 0% | -3% | 3% | -1%
O=C(NC(=S)NC1CCCc2ccccc21)c1ccco1 (stereo not drawn) | -35% | -16% | -3% | 14% | u
CCOCCCNC(=O)N1CCc2c(c(-c3nncn3Cc3ccccc3)nn2C)C1 | x | x | x | x | 2%
Nc1sc2c(c1C(=O)c1ccc(Cl)cc1)CCCC2 | x | 10% | -6% | 45µM* | x
CC(C)(C)C1=CC(=O)C(=O)C(C(C)(C)C)=C1 | 1.6µM* | 1.1µM* | -11% | u | x
O=C(NCC(c1ccco1)N1CCc2ccccc2C1)C(=O)Nc1ccccc1 (stereo not drawn) | 50µM* | x | -4% | -9% | -1%
CCNC(=S)N(Cc1ccco1)Cc1cc2cc3c(cc2[nH]c1=O)OCCO3 | 18%[59 µM] | -6% | 1% | -2% | 0%
CSc1cccc(NC(=O)CCc2ncc(-c3ccccc3F)o2)c1 | x | x | x | x | -13%
CCOC(=O)C1(Cc2ccccc2C(F)(F)F)CCN(C(C)Cc2cccc(C)n2)CC1 (stereo not drawn) | x | x | x | x | 26%
O=C(Nc1ccc(C(F)(F)F)oc1=O)c1ccccc1 | x | x | x | x | -28%
COc1ccccc1-c1cc2c(Nc3ccc4c(c3)OCCO4)nccc2n1C | x | x | x | x | -18%
CCOc1ccccc1N1CCN(C(=S)NCc2ccco2)CC1 | 50µM* | -10% | -1% | -23% | -12%
Cc1cccc(NC(c2ccc(C)s2)c2ccc3ccc(C)nc3c2O)n1 (stereo not drawn) | 1.8µM* | -3% | -5% | u | u
COc1ccc(C(C)=O)cc1COC(=O)CNC(=O)c1ccc(F)cc1 | -15%[59 µM] | 2% | -5% | 3% | -12%
COc1ccc(-c2nc(S(=O)(=O)c3ccccc3)c(N3CCCC3)o2)cc1 | x | x | -3% | x | 4.5µM*
OC[C@H]1O[C@@H](OC[C@H]2O[C@@H](O)[C@H](O)[C@@H](O)[C@@H]2O)[C@H](O)[C@@H](O)[C@@H]1O | x | 7% | -2% | 2% | 2%
Oc1ccc(/C=N/Nc2ccc3ccccc3c2)c(O)c1 | 6.3µM* | 50µM* | 12% | u | -24%
Cc1ccc(NC(=O)CN2C(=O)N/C(=C/c3cccn3-c3ccc(C(=O)O)cc3)C2=O)cc1 | 8.9µM* | 50µM* | 3% | -9% | u
COc1ccc(N=C(NN)c2ccc3ccccc3n2)cc1 | 8.9µM* | -79% | -15% | -27% | u
Cc1ccccc1NC(=O)CN1C(=O)S/C(=C\c2cccn2-c2cccc(C(=O)O)c2)C1=O | u | -20% | -2% | 14% | 67%
CCCn1c(C(C)Nc2nc(-c3cccc(Br)c3)cs2)nc2ccccc21 (stereo not drawn) | u | -13% | -2% | -9% | -2%
